Screening data from PubChem.
FBW7 act = human FBW7 E3 ligase activation, primary screen; AlphaScreen FBW7–phospho-cyclin E peptide binding, activator screen; normalized activity (activation), % at 26.1 µM; AID 1259310; 650,000 tested, 0.13% active; in the data active means normalized activity above about 1.9%;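 further: purified mutant Fbw7 with reduced substrate affinity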
GPR151 activ = activators of human GPR151 | PathHunter beta-arrestin GPR151 cells, luminescence | activation, % at 11.2 µM | 650,000 tested, 1% active; in the data active means activation above about 4.9%
MITF primary = blocks human microphthalmia-associated transcription factor; O75030; AlphaScreen MITF homodimerization, bead proximity signal; inhibition, % at 2.6 µM; 650,000 tested, 0.91% active; AID 1259374; in the data active means inhibition above about 50%
TEAD-YAP inh = TEAD-YAP interaction inhibition; inhibition, % at 9.12 µM; 640,000 tested, 1.4% active; HEK-TIYL cells, TEAD-Gal4/YAP UAS-luciferase luminescence; AID 1259422; in the data active means inhibition above about 32%
GPR151 confirm = human GPR151 activation, confirmation screen; shares compounds with GPR151 activ; GPR151 PathHunter beta-arrestin cells, luminescence, 90 min; % of EA-reagent control over plate median; activation, % at 11.2 µM; 6,700 tested, under 10 active;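 active means mean percent activation across replicates above the confirmation screen cutoff of 4.91%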
GPR119 counter = activates human GPR119 in a GPR151 counter-screen; 6,700 tested, 0.3% active; GPR119 PathHunter beta-arrestin cells, luminescence, 90 min; 0 = compound-well median, 100 = enzyme-acceptor control; activation, % at 11.2 µM; shares compounds with GPR151 activ;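 active means mean percent activation in the counterscreen above 29.09%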;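 further: counterscreen on off-target GPR119 to flag nonselective hits from the GPR151 activator screen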
Target sequence (Q8TDV5 whole entry, looked up): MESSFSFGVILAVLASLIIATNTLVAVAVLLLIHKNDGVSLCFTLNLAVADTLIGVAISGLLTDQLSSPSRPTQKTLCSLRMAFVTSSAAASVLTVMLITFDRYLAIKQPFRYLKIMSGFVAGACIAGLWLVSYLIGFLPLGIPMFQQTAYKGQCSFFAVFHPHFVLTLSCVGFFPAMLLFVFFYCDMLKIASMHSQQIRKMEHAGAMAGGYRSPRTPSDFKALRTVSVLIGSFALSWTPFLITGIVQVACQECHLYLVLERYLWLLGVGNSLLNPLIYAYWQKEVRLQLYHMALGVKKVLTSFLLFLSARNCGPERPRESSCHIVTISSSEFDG
Large screens that a line does not name were inactive (follow-up assays come after a bar, where shown). Compounds with a hit are over-represented: about 3.5% of the library has one in this group of screens.

COc1ccc(-c2noc(CN(C)Cc3ccncc3C)n2)c(OC)c1OC	GPR151 activ 15 | GPR151 confirm inactive | GPR119 counter inactive
c1csc(CNc2ccnc3c(-c4cccc5cccnc45)cnn23)c1	none
Cc1ccccc1NC(=O)CSC1=C(C#N)C(c2ccc(Cl)cc2)CC(=O)N1 (stereo not drawn)	none
COc1cccc(CN2C(=O)C3C(C(=O)Nc4cccc(C)c4)C4C=CC3(O4)C2C(=O)NC2CCCCC2C)c1 (stereo not drawn)	GPR151 activ 5.5 | GPR151 confirm inactive | GPR119 counter inactive
O=C(CC12CC3CC(CC(C3)C1)C2)Nc1cccc2ncccc12	GPR151 activ 6.3 | GPR151 confirm inactive | GPR119 counter inactive
O=[N+]([O-])c1ccc(-c2nnc(C34CC5CC(CC(C5)C3)C4)o2)cc1	none
O=C(Nc1ccccc1)c1cccc(Br)c1	none
COc1ccc2c(c1)COC1(CCN(C(=O)Nc3ccccc3F)CC1)O2	GPR151 activ 7.7 | GPR151 confirm inactive | GPR119 counter inactive
O=C(c1ccccc1)c1ccc(-n2ccnc2)c([N+](=O)[O-])c1	GPR151 activ 7.3 | GPR151 confirm inactive | GPR119 counter inactive
Cc1nc2ncnn2c(NCC2CCCCC2)c1C	none
O=C(Nc1ccccc1)c1ccc(F)c(S(=O)(=O)N2CCOCC2)c1	none
Cc1ccc(C)c(N(CC(=O)NC(C(C)C)C(C)C)S(C)(=O)=O)c1	GPR151 activ 5.9 | GPR151 confirm inactive | GPR119 counter inactive
Cc1nc(C)c(CN2CCC(C(=O)Nc3ccc(Oc4cccnc4)cc3)CC2)nc1C	none
COc1cccc(NC(=O)CSc2nc3ccccc3c(=O)n2CCc2ccc(OC)c(OC)c2)c1	GPR151 activ 5.0 | GPR151 confirm inactive | GPR119 counter inactive
CCC(C)c1ccccc1NC(=O)CCNC(C)=O (stereo not drawn)	none
COc1ccc(-n2cnc3cc(NC(=O)c4ccccc4)ccc32)cc1	none
Cc1ccc2cccc(SCC(=O)NC(C)(C)CC(C)(C)C)c2n1	none
O=[N+]([O-])c1ccccc1S(=O)(=O)Nc1ccc(S(=O)(=O)N2CCCC2)cc1	none
Cc1sc2nc(C(C)C)n3c(SCC(=O)NNC(=O)C(C)C)nnc3c2c1C	GPR151 activ 7.4 | GPR151 confirm inactive | GPR119 counter inactive
Cc1ccc(-n2c(O)c(C=Nc3ccc(O)cc3)c(=O)[nH]c2=O)cc1	none
O=C(Nc1cc(Cl)ccc1Cl)c1cc(S(=O)(=O)NCc2ccc(F)cc2)ccc1F	none
NC(=O)c1ccc2cnn(-c3cccc(C(=O)O)c3)c2c1	none
O=C(c1cnn2c1NC(c1cccs1)CC2C(F)(F)F)N1CCN(C(c2ccccc2)c2ccccc2)CC1 (stereo not drawn)	none
COc1cc(C)ccc1OCc1cc(C(=O)N2CCSCC2)no1	GPR151 activ 6.0 | GPR151 confirm inactive | GPR119 counter inactive
CCCCOC(=O)c1cccc(-c2ccc(/C=C3\C(=O)N(CCO)C(=O)C(C#N)=C3C)o2)c1	GPR151 activ 8.9 | GPR151 confirm inactive | GPR119 counter inactive
O=C(CCC(=O)Nc1ccc(Br)cc1)N/N=C/c1ccc(F)cc1	GPR151 activ 6.4 | GPR151 confirm inactive | GPR119 counter inactive
O=C1CC(N2CCN(C3CCCCC3)CC2)C(=O)N1c1ccc(Cl)cc1 (stereo not drawn)	GPR151 activ 6.8 | GPR151 confirm inactive | GPR119 counter inactive
O=C(/C=C/c1cccc2ccccc12)NCc1ccccc1	GPR151 activ 5.0 | GPR151 confirm inactive | GPR119 counter inactive
Cn1c(-c2ccccc2)cnc1NCc1ccc(F)cc1	none
C=CCNC(=O)NC(=O)COC(=O)CC(NC(N)=O)c1ccc(Cl)cc1 (stereo not drawn)	GPR151 activ 4.9 | GPR151 confirm inactive | GPR119 counter inactive
CCN1CCN(C2CCN(Cc3cccc([N+](=O)[O-])c3)CC2)CC1	none
CC(OC(=O)c1cc2occc2n1C)C(=O)NCCc1ccccc1 (stereo not drawn)	none
COCCCNCCOCCOc1c(C)cc(C)cc1C	none
CC(=O)c1ccc2c(c1)nc(C)n2-c1ccccc1	none
COc1ccc(C2CC(c3ccc(OC(F)F)cc3)n3ncnc3N2)cc1 (stereo not drawn)	GPR151 activ 7.4 | GPR151 confirm inactive | GPR119 counter inactive
CC(C)CCNC(=O)c1cc2c(s1)CS(=O)(=O)C2	GPR151 activ 6.5 | GPR151 confirm inactive | GPR119 counter inactive
O=C(NCC1CCCO1)c1cc(=O)[nH]c2ccc(Br)cc12 (stereo not drawn)	GPR151 activ 6.7 | GPR151 confirm inactive | GPR119 counter inactive
c1ccc(OCCNc2nc(Nc3cccnc3)nc3c2ncn3-c2ccccc2)cc1	none
O=C(O)CCCCNS(=O)(=O)c1ccccc1C(F)(F)F	GPR151 activ 9.4 | GPR151 confirm inactive | GPR119 counter inactive
O=C(CN1CCN(CC(=O)Nc2ccc(F)cc2)CC1)Nc1ccc(F)cc1	none
CCC(=O)N1CCN(c2ccc(NC(=O)c3ccco3)cc2)CC1	GPR151 activ 5.4 | GPR151 confirm inactive | GPR119 counter inactive
COc1ccc(C2CC(=O)C3=C(C2)Nc2ccccc2NC3c2ccc(Cl)cc2Cl)cc1 (stereo not drawn)	none
O=C(CCN1C(=O)C2CCCCC2C1=O)NNc1c(F)c(F)cc(F)c1F (stereo not drawn)	GPR151 activ 5.4 | GPR151 confirm inactive | GPR119 counter inactive
O=C(NCc1ccco1)c1ccc(Br)cc1	none
O=C(N[C@H]1C[C@H]2C(=O)N[C@@H](CO)C(=O)N2C1)OCc1ccccc1	none
O=C(Nc1nc(-c2cc3ccccc3oc2=O)cs1)c1ccc(S(=O)(=O)N2CCc3ccccc32)cc1	GPR151 activ 5.0 | GPR151 confirm inactive | GPR119 counter inactive
O=C(NCCc1nnc2n1CCN(Cc1ccccc1-c1ccco1)CC2)C1CCCO1 (stereo not drawn)	GPR151 activ 7.1 | GPR151 confirm inactive | GPR119 counter inactive
O=C(NCc1ccc(F)cc1)c1ccc2nc(-c3cccs3)c(-c3cccs3)nc2c1	GPR151 activ 4.9 | GPR151 confirm inactive | GPR119 counter inactive
Cc1ccc2c(c1)c(=O)c1ccccc1n2CC(=O)N1CCCC1	none
Cc1ccc(CN(C)CCc2ccccn2)cc1	none
Cc1cc(N2CCC(C)CC2)nc2ccc(N)cc12	GPR151 activ 7.4 | GPR151 confirm inactive | GPR119 counter inactive
c1ccc(Nc2nc(Nc3ccc(-n4ccnc4)cc3)nc3c2ncn3-c2ccccc2)cc1	none
CN(C)CCC(Oc1ccc(F)cc1)c1ccc(S(C)(=O)=O)cc1 (stereo not drawn)	GPR151 activ 5.6 | GPR151 confirm inactive | GPR119 counter inactive
O=C(CCCn1c(=O)[nH]c2ccccc2c1=O)N1CCN(c2ccc(Cl)cc2)CC1	GPR151 activ 5.5 | GPR151 confirm inactive | GPR119 counter inactive
Brc1cccc(OCCN2CCNCC2)c1	none
CCOC(=O)c1c(NC(=O)CSc2nnc3ccccn23)sc2c1CCCC2	GPR151 activ 6.8 | GPR151 confirm inactive | GPR119 counter inactive
